Only some compounds are listed: those with a hit (about 7.3% of all), similar ones and a draw of the others.
FLuc counter – qHTS profiling assay for firefly luciferase inhibitor/activator using purifed enzyme and Km concentrations of substrates (counterscreen for miR-21 project). actives 6.9% (n = 360,000). purified FLuc, Km substrates, luminescence inhibition. Potency, µM (series often up to 57.5 µM), for the others: at the top dose activity change, negative = inhibition, most hits filed as inhibitors;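 note: plate controls were vehicle for no effect and reference inhibitor for full effect; nearly all actives have a fitted effect of over 55% in size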
Target sequence (P08659 whole entry, looked up): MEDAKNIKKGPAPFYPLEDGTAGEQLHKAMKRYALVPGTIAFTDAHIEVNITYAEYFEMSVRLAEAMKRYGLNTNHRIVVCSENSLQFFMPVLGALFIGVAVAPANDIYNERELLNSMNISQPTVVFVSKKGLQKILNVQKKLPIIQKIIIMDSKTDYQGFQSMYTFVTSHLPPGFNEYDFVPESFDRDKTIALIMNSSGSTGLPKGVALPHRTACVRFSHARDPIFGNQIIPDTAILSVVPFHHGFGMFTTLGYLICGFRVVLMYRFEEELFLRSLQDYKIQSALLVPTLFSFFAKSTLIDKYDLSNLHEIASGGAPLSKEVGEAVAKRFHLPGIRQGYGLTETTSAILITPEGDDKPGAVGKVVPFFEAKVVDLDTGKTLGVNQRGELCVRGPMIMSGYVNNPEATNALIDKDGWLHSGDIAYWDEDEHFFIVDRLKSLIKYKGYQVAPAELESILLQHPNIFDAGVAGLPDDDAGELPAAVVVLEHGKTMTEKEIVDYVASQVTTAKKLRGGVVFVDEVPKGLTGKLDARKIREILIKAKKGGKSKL
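Biochemical qHTS of compounds, final roughly 60 µM downward over six points, against 10 nM purified firefly luciferase using Km concentrations of substrates (10 uM D-luciferin, 10 uM ATP) in Tris acetate pH 7.5 buffer; luminescence output.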
uPA surface inh – qHTS for Inhibitors of Cell Surface uPA Generation; cell surface uPA generation assay, qHTS; Potency, µM (titrated, usually from 38.3 µM), for the others: at the highest dose activity change, negative = inhibition, hits mostly inhibitors; actives 0.31% (n = 330,000); AID 540303, 2011; active = well fitted inhibition curve with a large enough effect; inconclusive = small, poorly fitted or top-dose-only effect; inactive = no such curve, though single readings can be large or run the other way; tested in mouse RAW 264.7 cells; note: % is set by controls: 0 for no effect and ±100 for the full control effect; nearly all actives have a fitted effect of over 55% in size
ELG1 genotoxic – qHTS screen for small molecules that induce genotoxicity in human embryonic kidney (HEK293T) cells expressing luciferase-tagged ELG1 | HEK293T ELG1-luciferase reporter, luminescence, 16 h | Potency, µM (doses to about 46 µM), without a hit: at the top dose activity change, positive = activation, hits mostly activators | actives 1.3% (n = 330,000) | AID 504466, 2011; note: % of control where 0% means no effect; nearly all actives have a fitted effect of over 60% in size
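Quantitative HTS format in 1536-well plates. HEK293T ELG1-luciferase reporter cells receive test compound and are incubated 16 hr at 37 °C, 5% CO2; ONE-Glo added, 30 min room temperature, then luminescence read.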
Rab9 prom act – qHTS Assay for Rab9 Promoter Activators. Huh7 Rab9 promoter-luciferase reporter, luminescence, 24 h. Potency, µM (top dose mostly 9.22 µM), inactives show top-dose activation, negative = inhibition, usual class: activators. actives 2.8% (n = 320,000); note: % of control where 0% means no effect; nearly all actives have a fitted effect of over 60% in size
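Stable Rab9-luc Huh7, 1500 cells/well, 2 h settle; cmpd in DMSO, 24 h, 37 °C/5% CO2; luciferase reagent 10 min RT; luminescence.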
NPC1 promoter act – qHTS Assay for NPC1 Promoter Activators | Huh7 NPC1 promoter luciferase reporter, 24 h | Potency, µM (top dose mostly 9.22 µM), for the others: at the top dose activation, hits mostly activators | actives 2.4% (n = 320,000) | AID 485313, 2010; note: % of control where 0% means no effect; nearly all actives have a fitted effect of over 60% in size
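Huh7 reporter cells (NPC1 promoter driving luciferase) are dosed with compound for 24 h at 37 °C, 5% CO2; luciferase detection reagent is then added and luminescence measured after 10 min at ambient temperature.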
SMN2 splice up – qHTS Assay for Enhancers of SMN2 Splice Variant Expression; HEK293 SMN2-luciferase splicing reporter, luminescence, 30-36 h; Potency, µM (titrated, usually from 46.1 µM), without a hit: at the top dose activity change, positive = activation, actives largely listed as activators; actives 2.8% (n = 210,000); AID 1458, 2008; note: % of control where 0% means no effect; nearly all actives have a fitted effect of over 55% in size
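qHTS luciferase splicing reporter: luminescence rises when SMN2 exon 7 is included in transfected HEK293 cells. Compound exposure lasted 30-36 h at 37C, with 4.5 mM final sodium butyrate as control, followed by a ONE-Glo read.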
* marks the source's active call; other numbers are inactive results; u = inconclusive; x = no result given; [ ] = remark or other dose. Unless noted, calls come from the whole dose curve; as a rule, active = well fitted curve in the direction sought with a large enough effect; inconclusive = small, poorly fitted or top-dose-only effect, or another doubt; inactive = no such curve, though single readings can be large; an effect the other way counts as inactive or inconclusive. Potency is the fitted concentration of half-maximal effect.

SMILES	FLuc counter	uPA surface inh	ELG1 genotoxic	Rab9 prom act	NPC1 promoter act	SMN2 splice up
CCOc1ccccc1C(=O)NCc1ccc2c(c1)CCN2C(=O)c1ccccc1	-16.8%	x	x	x	x	x
Oc1c(C(c2ccccc2Cl)N2CCCC2)ccc2cccnc12 (centres undefined)	-1.2%	7.94µM*	u	-5.1%	-6.6%	-55.4%
NNC(=O)c1ccc(COc2ccc3c(c2)CCC3)cc1	u	-4.4%	-1.2%	u	u	u
N#C/C(=C(/O)COC(=O)Cc1c[nH]c2ccccc12)c1nc2ccccc2[nH]1	15.1µM*	2.6%	0.3%	-7.0%	-1.5%	-10.6%
c1ccc(N2CC3CCc4ccccc4C3=N2)cc1 (centres undefined)	8.49µM*	-4.7%	u	3.16µM*	u	x
O=C(Nc1cccc(NC(=O)c2cccs2)c1)c1ccc2c(c1)OCO2	15.1µM*	3.1%	-2.3%	7.4%	9.7%	28.2%
CC(C)c1ccc(C(CC(=O)O)NC(=O)c2cccs2)cc1 (centres undefined)	-7.4%	-0.7%	1.1%	-1.3%	-2.6%	9.8%
COC(=O)Cc1ccc(NC(=O)c2ccc(C(C)(C)C)cc2)cc1	1.35µM*	-8.5%	-22.6%	-19.2%	-29.2%	-86.9%
COC(=O)c1ccc(OCc2cc(=O)n3ccsc3n2)cc1	u	-1.6%	25.2%	u	u	14.1µM*
N/C(=N\OC(=O)c1ccc(Cl)cc1[N+](=O)[O-])c1cccnc1	23.9µM*	-6.0%	u	u	25.4%	x
O=C(Nc1nccs1)c1ccc(S(=O)(=O)c2ccccc2)cc1	5.9%	1.4%	-0.9%	-0.2%	-0.8%	-11.8%
COc1ccc(C(=O)NNC(=O)Nc2ccc(Cl)cc2)cc1	-14.3%	2.8%	u	17.2%	u	6.3%
O=C(NC1=NCCS1)c1ccc(C(F)(F)F)cc1	10.7µM*	-6.6%	u	15.1%[1.84 µM]	2.82µM*	x
O=C(ONc1ccc(N=NC(=O)c2ccccc2O)cc1)c1ccccc1	8.49µM*	-18.4%	10.3µM*	3.98µM*	u	x
CC(C)CC(=O)Nc1nnc(S(=O)(=O)N(CC(C)C)c2ccccc2)s1	0.849µM*	x	x	x	x	x
O=[N+]([O-])c1ccc(O)c(/C=N/NC2=NS(=O)(=O)c3ccccc32)c1	8.49µM*	4.1%	-4.1%	11.8%	4.3%	-8.6%
CCOC(=O)N1CCC(NC(=O)Cn2ncc3c4ccccc4n(C)c3c2=O)CC1	19µM*	1.7%	8.7%	12.4%	10.7%	6.7%
COc1ccc(-c2csc(NC(=O)CN3C(=O)CCC3=O)n2)c(OC)c1	u	0.2%	0.6%	-1.0%	-1.1%	16.6%
CN(C)c1ccc(/C=C2\C(=N)N3N=C(CC(=O)N4CCCC4)SC3=NC2=O)cc1Br	u	1.7%	-2.5%	0.7%	0.6%	x
O=C(/C=C/c1ccco1)NC1=NCCS1	10.7µM*	-5.9%	9.2µM*	2.51µM*	2.24µM*	8.91µM*
O=C(O)c1ccc(/C=C(\c2nc3ccccc3[nH]2)c2nc3ccccc3s2)cc1	15.1µM*	-3.0%	-6.8%	-1.0%	1.9%	x
O=C(NC1CC(=O)N(c2ccc(F)cc2)C1)C1CCCC1 (centres undefined)	-5.0%	x	x	x	x	x
CCC(C)C(NC(=O)c1ccc(Cl)cc1)C(=O)O (centres undefined)	2.9%[2.3 µM]	1.2%	0.5%	1.7%	2.1%	x
Cc1ccc(NC(=O)CSc2nnc(NC(=O)c3ccc(S(=O)(=O)N4CCOCC4)cc3)s2)cc1	2.69µM*	-0.5%	12.3%	19.0%	3.5%	u
CCCn1nc(NC(=O)c2cccs2)c2cc3cc(C)ccc3nc21	6.75µM*	4.0%	-2.8%	-1.4%	5.9%	x
SMILES	FLuc counter	uPA surface inh	ELG1 genotoxic	Rab9 prom act	NPC1 promoter act	SMN2 splice up
COc1ccc(NC(=O)c2coc(C)c2)cc1	23.9µM*	0.5%	u	u	u	x
Cc1c(Cl)cccc1NC(=O)CSc1ncnc2c1sc1ccccc12	-0.6%	x	x	x	x	x
Cc1ccc(C(=O)Nc2ccc(Cl)cc2C(F)(F)F)c(Cl)c1	10.7µM*	0.0%	27.1%	u	25.8%	u
CCn1nnnc1SCC(=O)Nc1nnc(C(C)C)s1	4.6%	-3.6%	5.5%	-5.4%	-2.3%	0.398µM*
CCN(CC)c1ccc(NC(=O)c2cc3c(=O)n4cccc(C)c4nc3n2C)c(C)c1	-2.3%	x	x	x	x	x
COc1ccc(NC(=O)CSc2nnc(-c3cccc(O)c3)o2)cc1	2.5%	-8.1%	4.1%	-3.5%	1.5%	x
CC(Oc1ccccc1)C(=O)Nc1ccc(C(=O)OCc2cc(=O)n3nc(C(C)C)sc3n2)cc1 (centres undefined)	-2.6%	x	x	x	x	x
Cc1c(Br)cccc1NC(=O)c1sccc1-n1cccc1	0.3%	0.1%	-1.6%	-4.2%	0.6%	-27.0%
Cc1cc(NC(=O)CCc2nc3cccnc3n2-c2ccccc2)ccc1Br	-7.6%	x	x	x	x	-13.0%
O=C(COC(=O)CNC(=O)C1CCCCC1)Nc1ccc(Br)cc1Br	x	3.8%	0.3%	-5.8%	-0.4%	x
COc1ccc(-c2n[nH]c(=S)n2-c2ccc(Br)cc2)cc1OC	4.1%	-5.2%	3.5%	3.0%	0.4%	x
COc1ccc2c(c1)C(=O)[C@@H](OC(=O)NS(=O)(=O)c1ccc(C)cc1)[C@H](c1ccc(OC)c(Br)c1)O2	x	x	x	x	x	6.9%
COc1ccc(NC(=O)C(=O)NCC(c2cccnc2)N2CCc3ccccc3C2)cc1 (centres undefined)	0.379µM*	x	x	x	x	x
CN(C)c1ccc(/C=C/C(=O)c2cc(Cl)ccc2O)cc1	9.53µM*	6.2%	0.2%	2.0%	u	x
O=[N+]([O-])c1ccc(S(=O)(=O)N(CCCN2CCOCC2)Cc2cccs2)cc1	-2.5%	5.1%	0.2%	-6.0%	-3.4%	0.1%
Cc1ccc(C(=O)Nc2ccc(-c3nc4ccccc4o3)cc2)cc1Cl	-0.1%	x	x	x	x	2.2%
CSc1nc2ccc(NC(=O)c3nn(C(C)C)c(=O)c4ccccc34)cc2s1	u	0.4%	11.6%	19.2%	11.2%	-21.3%
COc1ccc(S(=O)(=O)NCCc2sc(-c3cccnc3)nc2C)cc1OC	0.5%	x	x	x	x	x
O=C(CCNC(=O)c1ccc(Br)cc1)Nc1nccs1	-15.9%	0.0%	1.2%	12.2%	0.9%	-4.7%
COC(=O)c1cc(=O)n(-c2ccccc2)c(=Nc2ccccc2)s1	1.9%	4.47µM*	0.8%	-0.7%	-1.4%	-4.8%
CC/C(C)=N/Nc1nc(-c2cc3cccc(OC)c3oc2=O)cs1	8.49µM*	-4.0%	u	1.78µM*	2.24µM*	x
Cc1ccc(Nc2nc3nonc3[nH]c2=O)cc1Cl	21.3µM*	-2.9%	-16.0%	2.2%	9.2%	-73.6%
COc1ccc(S(=O)(=O)Nc2cccc(-c3ccc4nncn4n3)c2)cc1F	-9.0%	2.82µM*	8.2%	-18.8%	-38.9%	1.5%
Cc1nn(CCCC(=O)Nc2ccccc2C(F)(F)F)c(=O)c2c1sc1ccccc12	-17.4%	x	x	x	x	x
O=C(Nc1ccc(N2CCOCC2)cc1)c1ccc([N+](=O)[O-])o1	8.49µM*	-13.4%	9.2µM*	1.58µM*	1.41µM*	x
COc1ccc(-n2ncc(C(=O)Nc3ccc4c(c3)OCCO4)c2C2CCN(C(=O)OC(C)(C)C)CC2)cc1	-8.2%	x	x	x	x	x
COc1ccc(-c2nn(-c3ccccc3)cc2C(=O)N(C)CC(=O)Nc2cccc(F)c2)cc1	2.8%	u	-2.6%	-2.9%	-3.8%	x

Assay outcomes from PubChem BioAssay.
